Where “and” joins values, the source holds several entries; their conditions need not be identical. Identical values can stand only once. Results filed as inconclusive are left out. Some structures have more than one record in an assay (separate samples or runs), and their calls can disagree. Calls of active or inactive are those of the source. Unless noted, the call rests on the fitted dose curve; in most records, active means well fitted curve in the direction sought with a large enough effect in the repeat runs; inconclusive means weak or mixed curves; inactive means no such curve, though single readings can be large; an effect the other way counts as inactive or inconclusive.
Experiments:
[1] = qHTS assay to identify small molecule antagonists of the sonic hedgehog signaling (Shh) pathway (AID 1259369; calls by dose curve; further: nearly all actives have a fitted effect of over 45% in size; further: potency means the concentration at half of the fitted maximal effect)
Outline: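 Cells are plated and held 4hr at 37 C, compounds (DMSO) are pinned in, conditioned medium is added to stimulate the pathway, and after 24hr luciferase reagent is added for 30min before luminescence is read.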

[2] = target: Estrogen receptor beta (Homo sapiens) (UniProt Q92731); assay: qHTS assay to identify small molecule agonists of the estrogen receptor beta (ER-beta) signaling pathway (AID 1259377; active means well fitted activation curve with a large enough effect in the signal ratio in the repeat runs, not every such curve was filed as active; the % refers to the signal ratio)
Outline: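 ER-beta-UAS-bla HEK293T (GripTite) cells carrying a UAS-driven beta-lactamase reporter, in medium with 2% charcoal-stripped FBS, were exposed to compounds for 16 hr at 37C; LiveBLAzer B/G FRET substrate was then added and fluorescence read after 2 hours at room temperature.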

[3] = target: Estrogen receptor beta (Homo sapiens) (UniProt Q92731); assay: qHTS assay to identify small molecule antagonists of the estrogen receptor beta (ER-beta) signaling pathway (AID 1259378; active means well fitted inhibition curve with a large enough effect in the signal ratio in the repeat runs, not every such curve was filed as active; the % refers to the signal ratio; further: potency means the concentration at half of the fitted maximal effect)
Outline: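 ER-beta-UAS-bla HEK293T (GripTite) cells in 2% charcoal-stripped FBS medium were preincubated 6 hr at 37C, dosed with compound, then stimulated with 1 nM E2 (final) for 16 hr; beta-lactamase reporter read by B/G FRET fluorescence after 2 hr substrate loading.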

[4] = qHTS assay to identify small molecule agonists of the androgen receptor (AR) signaling pathway in the presence of an antagonist - cell viability counter screen (AID 1259379); further: nearly all actives have a fitted effect of over 25% in size; further: potency means the concentration at half of the fitted maximal effect
Outline: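 Cytotoxicity is assessed by CellTiter-Fluor in MDA-kb2 cells carrying an MMTV-driven luciferase reporter. Cells receive 3.0uM nilutamide plus compounds at 15 concentrations and incubate 16 hr at 37C without CO2 before fluorescence reading.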

[5] = qHTS assay to identify small molecule agonists of the estrogen receptor beta (ER-beta) signaling pathway - cell viability counter screen (AID 1259380); further: nearly all actives have a fitted effect of over 30% in size; further: potency means the concentration at half of the fitted maximal effect
Outline: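 Cytotoxicity is measured in parallel with the reporter screen: after 16 hr compound exposure at 37C and a 2 hr LiveBLAzer step, CellTiter-Glo is added to the same ER-beta-UAS-bla HEK293T wells and luminescence read after 30 min.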

[6] = qHTS assay to identify small molecule antagonists of the estrogen receptor beta (ER-beta) signaling pathway - cell viability counter screen (AID 1259382); further: nearly all actives have a fitted effect of over 55% in size; further: potency means the concentration at half of the fitted maximal effect
Outline: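 Cytotoxicity counter screen multiplexed with the beta-lactamase antagonist assay: GripTite HEK293T ER-beta-bla cells were treated 16 hr with test chemicals in the presence of 1nM 17-beta-estradiol, and viability was measured by CellTiter-Glo.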

[7] = target: Estrogen receptor (Homo sapiens) (UniProt P03372); assay: qHTS assay to identify small molecule agonists of the estrogen receptor alpha (ER-alpha) signaling pathway in the presence of an antagonist (AID 1259383; calls by dose curve; further: top concentration of the series differs between compounds; nearly all actives have a fitted effect of over 15% in size)
Outline: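 Agonist-mode confirmation in the presence of the ER antagonist ICI-182,780 at 10.0nM final. Breast-derived VM7Luc4E2 reporter cells were exposed to compounds for 22hr, and ERE-driven luciferase was quantified by luminescence.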

[8] = qHTS assay to identify small molecule agonists or antagonists of the thyroid stimulating hormone receptor (TSHR) signaling pathway - wild type cell line counter screen (AID 1259384; calls by dose curve)
Outline: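 Wild-type HEK293 cells were plated 18 h at 37 C/5% CO2, pin-dosed with compound plus Ro20-1724 medium, held 30 min at room temperature, then given cAMP-d2 and anti-cAMP-cryptate; fluorescence was read after 1 h. Fifteen concentrations, triplicate.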

[9] = target: Thyrotropin receptor (Homo sapiens) (UniProt P16473); assay: qHTS assay to identify small molecule antagonists of the thyroid stimulating hormone receptor (TSHR) signaling pathway (AID 1259385; calls by dose curve; further: nearly all actives have a fitted effect of over 20% in size)
Outline: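 TSHR-HEK293 cells were plated and held 18 h at 37C/5% CO2, then given compound plus Ro20-1724 and stimulated with TSH at 1.5 ng/mL final. After 30 min at room temperature, cAMP was detected with cAMP-d2/anti-cAMP-cryptate (1 h) by fluorescence.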

[10] = qHTS assay to identify small molecule agonists of the estrogen receptor alpha (ER-alpha) signaling pathway in the presence of an antagonist - cell viability counter screen (AID 1259386);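 further: series mostly up to about 92 µM; cells exposed to compounds for 22 h at 37 °C before the viability read; nearly all actives have a fitted effect of over 30% in size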
Outline: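 Cytotoxicity was measured in parallel with the ERE-luciferase agonist screen, in the same wells. The cells were VM7Luc4E2, which endogenously express ER-alpha, and treatment was with compounds plus 10.0nM ICI-182,780 for 22hr.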

[11] = target: Progesterone receptor (Homo sapiens) (UniProt P06401); assay: qHTS assay to identify small molecule agonists of the progesterone receptor (PR) signaling pathway (AID 1346784; calls by dose curve; further: nearly all actives have a fitted effect of over 30% in size)
Outline: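 PR-UAS-bla HEK 293T cells carrying a UAS-driven beta-lactamase reporter were seeded in medium with 2% charcoal-stripped FBS, preincubated 6 hr at 37C, then exposed to compounds in DMSO for 16 hr; agonism was read by LiveBLAzer B/G FRET fluorescence.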

[12] = target: Progesterone receptor (Homo sapiens) (UniProt P06401); assay: qHTS assay to identify small molecule antagonists of the progesterone receptor (PR) signaling pathway (AID 1346795; active means well fitted inhibition curve with a large enough effect in the signal ratio in the repeat runs, not every such curve was filed as active; the % refers to the signal ratio)
Outline: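 PR-UAS-bla HEK293T cells carrying a UAS-driven beta-lactamase reporter were plated in medium with 2% charcoal-stripped FBS and rested 6 hr at 37C. Compounds were added with 1 nM R5020 (final) for 16 hr, then FRET substrate loaded 2 hr at room temperature.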

[13] = qHTS assay to identify small molecule antagonists of the progesterone receptor (PR) signaling pathway - cell viability counter screen (AID 1346798); further: nearly all actives have a fitted effect of over 50% in size; further: potency means the concentration at half of the fitted maximal effect
Outline: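 PR-UAS-bla HEK293T cells in medium with 2% charcoal-stripped FBS were treated with compounds plus R5020 for 16 hr at 37C. Cell viability was then read by CellTiter-Glo luminescence after 30 min at room temperature in the same wells.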

[14] = qHTS assay to identify small molecule agonists of the progesterone receptor (PR) signaling pathway - cell viability counter screen (AID 1346799; calls by dose curve; further: nearly all actives have a fitted effect of over 45% in size; further: potency means the concentration at half of the fitted maximal effect)
Outline: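 PR-UAS-bla HEK293T cells, 3,000 per well in medium with 2% charcoal-stripped FBS, were preincubated 6 hr at 37C, then exposed to compounds for 16 hr; viability was read as CellTiter-Glo luminescence after 30 min at room temperature.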

[15] = qHTS assay to identify small molecule antagonists of the TGF-beta/Smad signaling pathway - cell viability counter screen (AID 1346824); further: nearly all actives have a fitted effect of over 50% in size
Outline: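 SBE-bla HEK 293T cells were plated overnight at 37 C, then given compounds in DMSO plus TGF-beta1 (added as 0.25 ng/mL solution) for 5 hr. After the bla read, CellTiter-Glo was added to the same wells and luminescence read after 30 min at room temperature.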

[16] = qHTS assay to identify small molecule agonists of the TGF-beta/Smad signaling pathway - cell viability counter screen (AID 1346829); further: top concentration of the series differs between compounds; nearly all actives have a fitted effect of over 45% in size
Outline: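 HEK 293T SBE-bla line, 5 hr compound exposure at 37 C, multiplexed CellTiter-Glo viability read by luminescence.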

[17] = qHTS assay to identify small molecule agonists of the TGF-beta/Smad signaling pathway (AID 1346859; active means well fitted activation curve with a large enough effect in the signal ratio in the repeat runs, not every such curve was filed as active; the % refers to the signal ratio; further: series mostly up to about 77 µM)
Outline: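 HEK 293T cells stably carrying a beta-lactamase reporter driven by the Smad binding element were seeded overnight, exposed to DMSO-dissolved compounds for 5 hr at 37 C, 5% CO2, then loaded with FRET substrate for 2 hr at room temperature.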

[18] = target: Thyrotropin-releasing hormone receptor (Homo sapiens) (UniProt P34981); assay: qHTS assay to identify small molecule antagonists of the thyrotropin-releasing hormone receptor (TRHR) signaling pathway (AID 1346877; active means well fitted inhibition curve with a large enough effect in the repeat runs, not every such curve was filed as active; further: series mostly up to about 51 µM)
Outline: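 Antagonism is measured as suppression of the calcium response to 1 nM TRH in TRHR-HEK293 cells that have been dye-loaded for 2 h at 37 °C after overnight plating. Each compound is tested at 15 concentrations in triplicate.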

[19] = target: Thyrotropin-releasing hormone receptor (Homo sapiens) (UniProt P34981); assay: qHTS assay to identify small molecule agonists of the thyrotropin-releasing hormone receptor (TRHR) signaling pathway (AID 1346891; calls by dose curve; further: series mostly up to about 58 µM)
Outline: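 TRHR-expressing HEK293 cells were plated 18 h at 37 °C/5% CO2, loaded with calcium dye 2 h at 37 °C, then given compound in DMSO; fluorescence was read kinetically for 3 min at 1 s intervals.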

[20] = target: Androgen receptor (Homo sapiens) (UniProt P10275); assay: qHTS assay to identify small molecule agonists of the androgen receptor (AR) signaling pathway in the presence of an antagonist (AID 1259381; calls by dose curve; further: nearly all actives have a fitted effect of over 15% in size)
Outline: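 Agonist-mode confirmation screen: human MDA-kb2 cells stably expressing luciferase under an MMTV promoter bearing AR and GR response elements, co-treated with 3.0uM nilutamide (final). Luminescence measured after 16hr compound incubation.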

Measured: Potency

Sequence of Estrogen receptor (Homo sapiens) (P03372 whole entry, looked up): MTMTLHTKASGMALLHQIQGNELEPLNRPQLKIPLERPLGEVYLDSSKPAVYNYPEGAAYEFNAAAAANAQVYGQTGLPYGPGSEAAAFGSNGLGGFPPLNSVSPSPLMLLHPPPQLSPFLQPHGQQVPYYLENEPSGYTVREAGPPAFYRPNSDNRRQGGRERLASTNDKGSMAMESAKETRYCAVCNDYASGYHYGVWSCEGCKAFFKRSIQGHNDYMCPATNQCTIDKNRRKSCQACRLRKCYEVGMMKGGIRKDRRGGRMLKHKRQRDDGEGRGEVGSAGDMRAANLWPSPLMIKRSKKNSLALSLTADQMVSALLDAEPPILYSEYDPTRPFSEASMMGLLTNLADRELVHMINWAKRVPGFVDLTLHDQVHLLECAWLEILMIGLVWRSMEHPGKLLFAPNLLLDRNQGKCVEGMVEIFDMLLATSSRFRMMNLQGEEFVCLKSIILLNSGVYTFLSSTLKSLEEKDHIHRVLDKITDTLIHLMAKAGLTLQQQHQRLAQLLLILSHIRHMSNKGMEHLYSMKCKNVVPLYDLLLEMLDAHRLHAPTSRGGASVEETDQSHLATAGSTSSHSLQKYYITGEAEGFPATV
Sequence of Estrogen receptor beta (Homo sapiens) (Q92731 whole entry, looked up): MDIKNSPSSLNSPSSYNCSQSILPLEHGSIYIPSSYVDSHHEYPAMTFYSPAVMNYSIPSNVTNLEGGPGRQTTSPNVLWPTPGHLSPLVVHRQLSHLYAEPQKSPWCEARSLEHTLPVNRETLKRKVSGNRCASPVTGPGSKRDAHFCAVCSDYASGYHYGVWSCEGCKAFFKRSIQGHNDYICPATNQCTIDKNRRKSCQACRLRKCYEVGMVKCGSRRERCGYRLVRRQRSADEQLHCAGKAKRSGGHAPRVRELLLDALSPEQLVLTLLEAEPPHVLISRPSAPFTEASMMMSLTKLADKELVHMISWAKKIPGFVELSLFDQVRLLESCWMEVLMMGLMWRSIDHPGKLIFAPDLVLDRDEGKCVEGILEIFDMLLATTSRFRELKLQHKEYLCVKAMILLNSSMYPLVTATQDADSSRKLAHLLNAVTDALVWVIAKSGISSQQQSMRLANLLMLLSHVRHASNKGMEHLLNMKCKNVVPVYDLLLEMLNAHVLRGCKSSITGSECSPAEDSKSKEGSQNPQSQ
Sequence of Androgen receptor (Homo sapiens) (P10275 whole entry, looked up): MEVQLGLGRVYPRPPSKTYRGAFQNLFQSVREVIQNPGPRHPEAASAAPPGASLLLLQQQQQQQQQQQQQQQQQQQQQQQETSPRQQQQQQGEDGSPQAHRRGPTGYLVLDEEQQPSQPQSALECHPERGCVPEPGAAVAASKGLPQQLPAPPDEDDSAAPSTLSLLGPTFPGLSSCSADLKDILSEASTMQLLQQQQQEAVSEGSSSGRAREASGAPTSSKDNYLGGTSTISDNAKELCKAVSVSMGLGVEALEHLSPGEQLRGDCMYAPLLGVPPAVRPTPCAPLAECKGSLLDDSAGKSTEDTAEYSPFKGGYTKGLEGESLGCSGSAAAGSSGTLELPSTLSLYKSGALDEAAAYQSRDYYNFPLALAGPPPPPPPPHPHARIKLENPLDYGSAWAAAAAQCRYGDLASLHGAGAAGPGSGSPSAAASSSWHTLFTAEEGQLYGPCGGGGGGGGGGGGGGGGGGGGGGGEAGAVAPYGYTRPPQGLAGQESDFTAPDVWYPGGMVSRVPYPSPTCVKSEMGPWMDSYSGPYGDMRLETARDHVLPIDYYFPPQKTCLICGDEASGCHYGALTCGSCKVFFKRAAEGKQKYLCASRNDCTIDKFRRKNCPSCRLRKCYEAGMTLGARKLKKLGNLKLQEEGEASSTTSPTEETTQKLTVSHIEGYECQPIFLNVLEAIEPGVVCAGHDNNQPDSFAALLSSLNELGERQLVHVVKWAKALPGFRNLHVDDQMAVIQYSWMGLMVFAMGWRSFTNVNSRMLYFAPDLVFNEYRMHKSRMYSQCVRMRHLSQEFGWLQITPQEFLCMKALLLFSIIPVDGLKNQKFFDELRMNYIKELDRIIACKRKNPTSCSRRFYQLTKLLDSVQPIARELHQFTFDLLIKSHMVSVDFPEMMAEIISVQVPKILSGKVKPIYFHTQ
Sequence of Thyrotropin-releasing hormone receptor (Homo sapiens) (P34981 whole entry, looked up): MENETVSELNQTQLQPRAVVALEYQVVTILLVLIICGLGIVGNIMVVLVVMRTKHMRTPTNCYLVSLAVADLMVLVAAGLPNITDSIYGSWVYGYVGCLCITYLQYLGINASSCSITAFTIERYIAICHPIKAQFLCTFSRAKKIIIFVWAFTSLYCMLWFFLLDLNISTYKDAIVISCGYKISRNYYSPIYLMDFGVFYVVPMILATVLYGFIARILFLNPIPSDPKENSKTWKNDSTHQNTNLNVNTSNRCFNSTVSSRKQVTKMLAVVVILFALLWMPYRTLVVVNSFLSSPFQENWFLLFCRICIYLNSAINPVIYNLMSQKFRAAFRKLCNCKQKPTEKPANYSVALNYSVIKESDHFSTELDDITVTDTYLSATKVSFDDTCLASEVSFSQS
Sequence of Progesterone receptor (Homo sapiens) (P06401 whole entry, looked up): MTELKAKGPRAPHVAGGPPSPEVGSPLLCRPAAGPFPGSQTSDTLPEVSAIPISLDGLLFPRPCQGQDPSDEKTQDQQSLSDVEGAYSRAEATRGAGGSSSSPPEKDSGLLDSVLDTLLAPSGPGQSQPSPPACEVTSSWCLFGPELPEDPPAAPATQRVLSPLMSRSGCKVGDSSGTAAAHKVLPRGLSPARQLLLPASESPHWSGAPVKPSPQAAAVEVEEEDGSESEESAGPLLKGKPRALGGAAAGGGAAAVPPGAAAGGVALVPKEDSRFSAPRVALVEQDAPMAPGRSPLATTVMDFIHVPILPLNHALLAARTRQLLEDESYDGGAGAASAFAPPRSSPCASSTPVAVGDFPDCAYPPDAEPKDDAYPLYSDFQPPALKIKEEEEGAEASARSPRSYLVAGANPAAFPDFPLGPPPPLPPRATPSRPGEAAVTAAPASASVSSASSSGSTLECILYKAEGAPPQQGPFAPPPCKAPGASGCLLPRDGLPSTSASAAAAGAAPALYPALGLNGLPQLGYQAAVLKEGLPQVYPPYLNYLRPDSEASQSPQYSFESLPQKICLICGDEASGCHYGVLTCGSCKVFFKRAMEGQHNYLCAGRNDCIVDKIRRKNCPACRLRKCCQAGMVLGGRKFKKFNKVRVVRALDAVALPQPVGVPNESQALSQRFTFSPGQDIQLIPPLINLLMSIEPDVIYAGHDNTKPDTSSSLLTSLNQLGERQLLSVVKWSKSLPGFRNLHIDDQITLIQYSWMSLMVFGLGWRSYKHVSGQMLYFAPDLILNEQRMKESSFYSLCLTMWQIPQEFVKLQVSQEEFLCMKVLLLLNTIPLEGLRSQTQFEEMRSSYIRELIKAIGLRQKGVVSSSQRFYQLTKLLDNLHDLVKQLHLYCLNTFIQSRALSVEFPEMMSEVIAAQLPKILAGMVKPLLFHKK
Sequence of Thyrotropin receptor (Homo sapiens) (P16473 whole entry, looked up): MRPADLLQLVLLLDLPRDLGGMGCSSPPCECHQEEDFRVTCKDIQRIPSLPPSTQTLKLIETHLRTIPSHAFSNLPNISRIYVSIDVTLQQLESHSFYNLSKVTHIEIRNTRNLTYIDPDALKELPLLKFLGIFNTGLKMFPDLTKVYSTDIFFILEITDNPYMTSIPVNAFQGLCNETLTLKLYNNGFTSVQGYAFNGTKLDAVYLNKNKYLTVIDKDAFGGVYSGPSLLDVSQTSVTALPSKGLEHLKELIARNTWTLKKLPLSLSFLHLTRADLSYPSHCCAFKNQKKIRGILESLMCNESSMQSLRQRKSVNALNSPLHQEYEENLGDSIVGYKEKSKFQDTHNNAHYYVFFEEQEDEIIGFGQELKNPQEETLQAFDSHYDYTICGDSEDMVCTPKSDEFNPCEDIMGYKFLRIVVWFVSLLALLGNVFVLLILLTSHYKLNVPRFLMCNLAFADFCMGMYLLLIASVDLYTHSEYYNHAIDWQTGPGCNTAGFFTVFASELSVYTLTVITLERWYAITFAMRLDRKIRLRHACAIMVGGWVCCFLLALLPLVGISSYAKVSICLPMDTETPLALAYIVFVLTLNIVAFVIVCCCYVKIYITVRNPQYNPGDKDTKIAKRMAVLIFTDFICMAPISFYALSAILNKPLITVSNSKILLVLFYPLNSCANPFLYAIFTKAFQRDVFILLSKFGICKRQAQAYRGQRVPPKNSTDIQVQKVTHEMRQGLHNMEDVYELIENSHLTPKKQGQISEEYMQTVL

Cc1scc2c1N(C(=O)CN1CCN(C)CC1)c1ccccc1NC2=O
not listed: [20]
inactive: all other assays above

BrC1CCC(Br)C(Br)CCC(Br)C(Br)CCC1Br (configuration not stated)
active: [1] 32.6 µM | [5] 30.5 µM and 46.1 µM | [6] 54.3 µM and 46.1 µM | [13] 54.3 µM and 51.7 µM | [14] 30.5 µM and 41.1 µM
inactive: [2] | [3] | [4] | [20] | [7] | [8] | [11] | [15]

O=Nc1ccc(Nc2ccccc2)cc1
active: [1] 1.38 µM and 2.43 µM | [3] 68.6 µM | [4] 54.8 µM and 54.5 µM | [5] 61.4 µM and 48.6 µM | [6] 61.4 µM
not listed: [8] | [9] | [11] | [12] | [13] | [14]
inactive: all other assays above

CC(=O)Nc1ccc(C(=O)CCl)cc1
inactive and 30.6 µM (active): [1]
active: [4] 54.5 µM
not listed: [7] | [9] | [19]
inactive: all other assays above

CC(C)(O)CCC(C)(C)O
not listed: [12]
inactive: all other assays above

Cc1cccc([N+](=O)[O-])c1C(=O)O
not listed: [9] | [12] | [18] | [19] | [20]
inactive: all other assays above

Source: PubChem BioAssay (Tox21)
